Results published in PubChem BioAssay (Tox21).
Results filed as inconclusive are left out. Calls of active or inactive are those of the source. Unless noted, calls follow the shape of the dose curve; as a rule, active = well fitted curve in the direction sought with a large enough effect in the repeat runs; inconclusive = weak or mixed curves; inactive = no such curve, though single readings can be large; an effect the other way counts as inactive or inconclusive.

Columns and labels:
[1] = qHTS assay to identify small molecule antagonists of the estrogen related receptor (ERR) signaling pathway (AID 1224819; also: nearly all actives have a fitted effect of over 50% in size)
Method in brief: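 qHTS in ERR cells, 2,000/well, 1536 format. Cpd (DMSO) added after 6 h settle, 18 h 37 C. One-Glo luminescence, 30 min RT.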

[2] = qHTS assay to identify small molecule agonists of the estrogen related receptor (ERR) signaling pathway (AID 1224820)
Method in brief: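 Cells: ERR line from NTP, 2,000/well. Pre-incubation 6 h, 37 C/5% CO2. Compound (DMSO) pin transfer, 18 h 37 C. One-Glo, 30 min RT, luminescence.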

[3] = tested on: estrogen-related receptor alpha (ERRalpha) with PGC-1alpha coactivator, human; assay: qHTS assay to identify small molecule antagonists of the estrogen related receptor signaling pathway with the pleiotropic PPARgamma coactivator (PGC) (AID 1224821; calls by dose curve; also: nearly all actives have a fitted effect of over 50% in size)
Method in brief: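 Luminescent read-out (One-Glo, 30 min at room temperature) following 18 h treatment of PGC/ERR cells at 37 C with compounds delivered in DMSO. Cells had settled 6 h at 37 C/5% CO2 before dosing.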

[4] = qHTS assay to identify small molecule antagonists of the estrogen related receptor signaling pathway with the pleiotropic PPARgamma coactivator (PGC) cell viability counter screen (AID 1224822;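 also: viability read after 17.5 h compound exposure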)
Method in brief: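 Compounds in DMSO, with positive and negative controls, were applied to PGC/ERR cells (2,000/well) and left 17.5 h at 37 C before CellTiter-Fluor detection.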

[5] = qHTS assay to identify small molecule agonists of the estrogen related receptor signaling pathway with the pleiotropic PPARgamma coactivator (PGC) (AID 1224823)
Method in brief: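 Steps: plate PGC/ERR cells at 2,000 cells/well; incubate 6 h, 37 C/5% CO2; pin-transfer compounds (DMSO); incubate 18 h, 37 C; add One-Glo; 30 min RT; read luminescence.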

Measured: Potency
Potency is read from the fitted curve at half-maximal effect.

NC(=O)c1ccc2[nH]ccc2c1
inactive: all assays above

N#CC(=C(\N)Sc1ccccc1N)/C(C#N)=C(/N)Sc1ccccc1N
active: [1] 10.2 µM | [3] 9.81 µM
inactive: all other assays above

CC[C@@H]1Cc2cc(O)ccc2C2=C1c1ccc(O)cc1C[C@H]2CC
inactive: [2] | [5]
active: [1] 14.4 µM | [3] 15 µM

NC(C(=O)N[C@@H]1C(=O)N2C(C(=O)O)=C(Cl)CS[C@H]12)c1ccccc1 (some centres undefined)
inactive: all assays above

O=C(O)c1cc([N+](=O)[O-])ccc1NCCCc1ccccc1
not listed: [4]
inactive: all other assays above

CC(C)C[C@H](NC(=O)C1OC1C(=O)O)C(=O)NCCCCN=C(N)N (some centres undefined)
inactive: all assays above

C=CCc1cccc(/C=N/NC(=O)CN2CCN(Cc3ccccc3)CC2)c1O
inactive: [2] | [3] | [5]
active: [1] 3.9 µM

Brc1c(Br)c(Br)c2[nH]cnc2c1Br
active: [1] 19.6 µM | [3] 6.94 µM
inactive: [2] | [5]

O=C1c2ccccc2C(=O)c2c(NCCc3ccc(O)cc3)ccc(NCCc3ccc(O)cc3)c21
active: [1] 18.1 µM | [4] 11.9 µM
inactive: all other assays above

O=C(/C=C/c1ccc(O)c(O)c1)OCCc1ccccc1
active: [5] 14.4 µM
inactive: all other assays above

CC1CNCCN1S(=O)(=O)c1cccc2cnccc12 (centres undefined)
inactive: all assays above

CCCCC[C@H](CC(=O)NO)C(=O)N[C@H](C(=O)N1CCC[C@H]1CO)C(C)C
active: [1] 5.11 µM | [3] 10.2 µM
inactive: all other assays above

Cc1cc2c(cc1Cl)N(C(=O)Nc1ccc(Oc3cccnc3C)nc1)CC2
active: [1] 5.11 µM | [3] 12.8 µM
inactive: [2] | [5]

O=C(O)CCCC[C@@H]1CCSS1
inactive: all assays above

Cc1nc(N=Nc2cc(S(=O)(=O)O)c3cc([N+](=O)[O-])cc(S(=O)(=O)O)c3c2)c(COP(=O)(O)O)c(C=O)c1O
not listed: [4]
inactive: all other assays above

Nc1nc(OCc2ccccc2)c2[nH]cnc2n1
inactive: all assays above

O=C1NCc2c1c1c3ccccc3[nH]c1c1[nH]c3ccccc3c21
active: [1] 2.76 µM
inactive: [2] | [3] | [5]

O=C1NC(=O)c2cc(Nc3ccccc3)c(Nc3ccccc3)cc21
inactive: [2] | [5]
active: [1] 10.2 µM | [3] 20.3 µM

Oc1ccc(C2CNCc3sccc32)cc1O (centres undefined)
inactive: all assays above

OCC1O[C@H]([S-])C(O)[C@@H](O)[C@@H]1O.[Au+] (some centres undefined)
inactive: [2] | [5]
active: [1] 22 µM | [3] 5.11 µM | [4] 9.08 µM

Nc1ncnc2c1c(-c1ccc(Oc3ccccc3)cc1)cn2C1CCCC1
inactive: [2] | [3] | [5]
active: [1] 11.9 µM

CCNc1nc2c(ncn2[C@H]2C[C@H](O)[C@@H](CO)O2)c(=O)[nH]1
inactive: all assays above

COc1ccc(C(=O)/C(Cc2cc(OC)c(OC)c(OC)c2)=C(\C(=O)O)c2ccc3c(c2)OCO3)cc1
active: [1] 10.2 µM | [4] 18.8 µM
inactive: [2] | [5]

OCC1NCC(O)C(O)C1O (centres undefined)
inactive: all assays above

O=C(O)CC1CCCc2ccccc2C1O (centres undefined)
inactive: all assays above

CCN(CC)CCOc1ccc(Nc2ncc3cc(-c4c(Cl)cccc4Cl)c(=O)n(C)c3n2)cc1
inactive: [2] | [3]
active: [1] 9.08 µM | [4] 1.74 µM | [5] 0.0908 µM

Cc1ccc(S(=O)(=O)/C=C/C#N)cc1
inactive: [1] | [3]
active: [2] 17.4 µM | [5] 15.5 µM

NC1C=CC=C(C(=O)O)C1 (centres undefined)
inactive: all assays above

Cn1c(=O)c2[nH]c(-c3ccccc3)nc2n(C)c1=O
inactive: all assays above

Cc1cccc(-c2[nH]c(C(C)(C)C)nc2-c2ccc3nccnc3c2)n1
active: [1] 10.2 µM | [3] 6.94 µM | [4] 8.1 µM
inactive: [2] | [5]
